This note sets out measurements from PMC7862700, “An all-to-all approach to the identification of sequence-specific readers for epigenetic DNA modifications on cytosine”.

What all share (test): DAPPL (digital affinity profiling via proximity ligation, sequencing); 10 mM Tris-HCl pH 7.5, 50 mM NaCl, 1 mM DTT, 4% glycerol, room temperature, 30 min; GST-TFs on glutathione beads, 16-mer random dsDNA library, 0.1% formaldehyde crosslink after washing; high values mean tight binding
For assay [1], the target named is T1, FEV (Homo sapiens, UniProt Q99581 1-238).
T1 sequence: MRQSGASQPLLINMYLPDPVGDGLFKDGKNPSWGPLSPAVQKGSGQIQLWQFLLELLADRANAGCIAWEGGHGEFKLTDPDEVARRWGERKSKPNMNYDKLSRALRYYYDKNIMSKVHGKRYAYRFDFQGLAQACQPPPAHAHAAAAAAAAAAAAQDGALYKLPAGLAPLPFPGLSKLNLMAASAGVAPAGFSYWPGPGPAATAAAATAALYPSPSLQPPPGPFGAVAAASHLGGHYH
The following applies: protein: recombinant; tags: N-terminal GST; dsDNA, one strand shown. In short, it runs like this:
(§1)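 Beads coated with glutathione captured GST-fused human transcription factors that had been expressed in yeast, and the factors were then given DNA barcodes and pooled with a tag-only sample. The pools were incubated with 200 nmole of a random double-stranded 16-mer DNA library in Tris/NaCl/DTT/glycerol buffer for 30 min at room temperature, washed, crosslinked with 0.1% formaldehyde and proximity-ligated with BsaI/T4 ligase at 37 °C for 1 h. PCR amplification and Illumina NextSeq500 sequencing came last. Binding signal is each hexamer's read frequency for a factor divided by its frequency for the tag-only sample.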

The target in assay [2] is ETV5 (Homo sapiens, UniProt P41161 1-510). Particulars: protein: recombinant; tags: N-terminal GST; dsDNA, one strand shown. In short, it runs like this:
as §1

For assay [3], the target named is HSF1 (Homo sapiens, UniProt Q00613 1-529). The following applies: protein: recombinant; tags: N-terminal GST; chain copies: 3; dsDNA, one strand shown. The procedure, abridged: as §1
For assay [4], the target named is T2, SPIC (Homo sapiens, UniProt Q8N5J4 1-248).
T2 sequence: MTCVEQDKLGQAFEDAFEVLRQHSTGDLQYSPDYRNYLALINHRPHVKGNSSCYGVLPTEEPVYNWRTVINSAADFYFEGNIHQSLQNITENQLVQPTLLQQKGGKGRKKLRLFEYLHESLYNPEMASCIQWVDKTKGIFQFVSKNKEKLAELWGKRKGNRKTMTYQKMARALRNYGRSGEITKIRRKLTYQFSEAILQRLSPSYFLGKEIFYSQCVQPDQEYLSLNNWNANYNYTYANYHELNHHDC
The following applies: protein: recombinant; tags: N-terminal GST; dsDNA, one strand shown. The procedure, abridged: as §1

Assay [5] deals with ELF4 (Homo sapiens, UniProt Q99607 1-663). The following applies: protein: recombinant; tags: N-terminal GST; dsDNA, one strand shown. The procedure, abridged:
as §1

The target in assay [6] is T3, ELK4 (Homo sapiens, UniProt P28324-2 1-405).
T3 sequence: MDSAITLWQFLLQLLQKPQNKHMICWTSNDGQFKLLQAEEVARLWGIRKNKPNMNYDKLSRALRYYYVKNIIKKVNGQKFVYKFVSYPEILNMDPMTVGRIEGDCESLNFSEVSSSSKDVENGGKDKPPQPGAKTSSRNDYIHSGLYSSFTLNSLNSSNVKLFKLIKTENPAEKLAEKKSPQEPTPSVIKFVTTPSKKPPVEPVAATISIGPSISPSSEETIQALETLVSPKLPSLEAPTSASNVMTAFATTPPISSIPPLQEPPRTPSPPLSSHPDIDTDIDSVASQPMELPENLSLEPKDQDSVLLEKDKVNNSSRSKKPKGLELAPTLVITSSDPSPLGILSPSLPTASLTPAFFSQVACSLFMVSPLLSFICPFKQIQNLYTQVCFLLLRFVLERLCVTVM
The following applies: protein: recombinant; tags: N-terminal GST; dsDNA, one strand shown. In short, it runs like this:
as §1

For assay [7], the target named is T4, ETV2 (Homo sapiens, UniProt O00321 1-342).
T4 sequence: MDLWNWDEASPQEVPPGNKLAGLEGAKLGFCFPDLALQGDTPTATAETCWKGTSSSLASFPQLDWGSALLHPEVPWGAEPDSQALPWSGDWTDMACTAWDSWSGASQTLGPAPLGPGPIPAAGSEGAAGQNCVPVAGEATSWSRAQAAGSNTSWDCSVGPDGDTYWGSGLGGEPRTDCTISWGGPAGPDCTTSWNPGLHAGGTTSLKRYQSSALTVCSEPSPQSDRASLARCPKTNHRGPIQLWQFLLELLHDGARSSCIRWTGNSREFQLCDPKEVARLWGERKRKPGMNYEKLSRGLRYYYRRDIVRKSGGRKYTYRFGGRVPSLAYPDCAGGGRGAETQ
Particulars: protein: recombinant; tags: N-terminal GST; dsDNA, one strand shown. The procedure, abridged:
as §1

Assay [8] has as its target T5, ELF3 (Homo sapiens, UniProt P78545 1-371).
T5 sequence: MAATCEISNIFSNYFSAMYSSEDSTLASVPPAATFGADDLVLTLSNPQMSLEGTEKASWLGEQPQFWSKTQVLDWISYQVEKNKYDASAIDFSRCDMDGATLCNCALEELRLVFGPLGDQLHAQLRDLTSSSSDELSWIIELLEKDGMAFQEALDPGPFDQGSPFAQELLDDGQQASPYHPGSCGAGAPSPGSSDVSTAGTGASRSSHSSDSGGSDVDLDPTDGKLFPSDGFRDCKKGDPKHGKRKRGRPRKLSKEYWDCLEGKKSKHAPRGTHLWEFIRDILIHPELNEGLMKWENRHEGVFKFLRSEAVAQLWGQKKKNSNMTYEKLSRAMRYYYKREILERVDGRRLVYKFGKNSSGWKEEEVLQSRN
Particulars: protein: recombinant; tags: N-terminal GST; dsDNA, one strand shown. In short, it runs like this:
as §1

For assay [9], the target named is CRX (Homo sapiens, UniProt O43186 1-299). The following applies: protein: recombinant; tags: N-terminal GST; dsDNA, one strand shown. In short, it runs like this:
as §1

Assay [10] concerns the target ETV1 (Homo sapiens, UniProt P50549 1-477). Particulars: protein: recombinant; tags: N-terminal GST; dsDNA, one strand shown. The procedure, abridged:
as §1

ETV5, sequence (P41161 whole entry): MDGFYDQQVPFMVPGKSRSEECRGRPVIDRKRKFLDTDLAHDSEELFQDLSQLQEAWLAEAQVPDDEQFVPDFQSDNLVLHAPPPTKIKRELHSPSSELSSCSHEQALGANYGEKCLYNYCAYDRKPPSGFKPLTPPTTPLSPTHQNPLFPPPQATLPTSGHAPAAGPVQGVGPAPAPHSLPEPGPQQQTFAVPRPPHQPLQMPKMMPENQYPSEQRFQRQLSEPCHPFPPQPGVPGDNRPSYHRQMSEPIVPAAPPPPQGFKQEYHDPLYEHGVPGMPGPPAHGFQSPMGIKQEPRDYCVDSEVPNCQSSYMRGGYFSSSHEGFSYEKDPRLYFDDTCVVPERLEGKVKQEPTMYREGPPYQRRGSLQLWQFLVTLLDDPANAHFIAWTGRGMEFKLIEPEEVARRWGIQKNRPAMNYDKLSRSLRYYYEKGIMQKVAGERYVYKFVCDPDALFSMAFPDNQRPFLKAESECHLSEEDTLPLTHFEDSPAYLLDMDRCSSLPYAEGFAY
CRX, sequence (O43186 whole entry): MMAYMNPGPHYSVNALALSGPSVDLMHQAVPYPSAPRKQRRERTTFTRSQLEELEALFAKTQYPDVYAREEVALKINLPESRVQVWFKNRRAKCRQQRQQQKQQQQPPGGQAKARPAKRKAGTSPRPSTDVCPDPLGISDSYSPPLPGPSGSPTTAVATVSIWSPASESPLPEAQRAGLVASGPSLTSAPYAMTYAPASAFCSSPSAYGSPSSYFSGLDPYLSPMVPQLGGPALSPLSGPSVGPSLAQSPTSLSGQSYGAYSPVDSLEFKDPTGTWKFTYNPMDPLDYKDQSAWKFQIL
ELF4, sequence (Q99607 whole entry): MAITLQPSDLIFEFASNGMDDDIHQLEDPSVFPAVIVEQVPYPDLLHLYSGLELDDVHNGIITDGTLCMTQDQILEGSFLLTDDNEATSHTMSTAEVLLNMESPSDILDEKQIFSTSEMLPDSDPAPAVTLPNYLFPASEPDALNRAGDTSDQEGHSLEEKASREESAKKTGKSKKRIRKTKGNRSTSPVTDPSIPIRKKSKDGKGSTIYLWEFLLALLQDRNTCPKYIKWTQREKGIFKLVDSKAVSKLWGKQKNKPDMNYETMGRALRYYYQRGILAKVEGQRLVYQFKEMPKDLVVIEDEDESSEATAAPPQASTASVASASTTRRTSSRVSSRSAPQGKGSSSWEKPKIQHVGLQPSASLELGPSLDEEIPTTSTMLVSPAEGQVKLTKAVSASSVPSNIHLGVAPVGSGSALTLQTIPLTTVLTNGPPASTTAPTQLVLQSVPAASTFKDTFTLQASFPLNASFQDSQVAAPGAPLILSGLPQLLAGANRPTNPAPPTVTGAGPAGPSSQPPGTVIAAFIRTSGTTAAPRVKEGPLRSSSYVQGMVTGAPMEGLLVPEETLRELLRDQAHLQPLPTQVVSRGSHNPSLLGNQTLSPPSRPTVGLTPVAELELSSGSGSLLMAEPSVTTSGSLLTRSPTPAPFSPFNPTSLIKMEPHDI
ETV1, sequence (P50549 whole entry): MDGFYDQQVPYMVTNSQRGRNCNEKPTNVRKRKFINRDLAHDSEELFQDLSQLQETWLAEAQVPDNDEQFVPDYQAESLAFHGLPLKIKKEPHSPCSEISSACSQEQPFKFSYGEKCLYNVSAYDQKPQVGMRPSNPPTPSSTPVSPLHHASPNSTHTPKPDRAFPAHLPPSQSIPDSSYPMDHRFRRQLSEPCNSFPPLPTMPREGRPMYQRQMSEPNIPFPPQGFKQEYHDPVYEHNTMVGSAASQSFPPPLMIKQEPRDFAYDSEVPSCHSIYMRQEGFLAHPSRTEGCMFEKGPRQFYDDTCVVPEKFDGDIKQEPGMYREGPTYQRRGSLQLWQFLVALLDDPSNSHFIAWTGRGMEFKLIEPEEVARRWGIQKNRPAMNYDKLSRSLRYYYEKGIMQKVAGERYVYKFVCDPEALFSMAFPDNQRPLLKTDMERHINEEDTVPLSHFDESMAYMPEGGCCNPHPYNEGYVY
HSF1, sequence (Q00613 whole entry): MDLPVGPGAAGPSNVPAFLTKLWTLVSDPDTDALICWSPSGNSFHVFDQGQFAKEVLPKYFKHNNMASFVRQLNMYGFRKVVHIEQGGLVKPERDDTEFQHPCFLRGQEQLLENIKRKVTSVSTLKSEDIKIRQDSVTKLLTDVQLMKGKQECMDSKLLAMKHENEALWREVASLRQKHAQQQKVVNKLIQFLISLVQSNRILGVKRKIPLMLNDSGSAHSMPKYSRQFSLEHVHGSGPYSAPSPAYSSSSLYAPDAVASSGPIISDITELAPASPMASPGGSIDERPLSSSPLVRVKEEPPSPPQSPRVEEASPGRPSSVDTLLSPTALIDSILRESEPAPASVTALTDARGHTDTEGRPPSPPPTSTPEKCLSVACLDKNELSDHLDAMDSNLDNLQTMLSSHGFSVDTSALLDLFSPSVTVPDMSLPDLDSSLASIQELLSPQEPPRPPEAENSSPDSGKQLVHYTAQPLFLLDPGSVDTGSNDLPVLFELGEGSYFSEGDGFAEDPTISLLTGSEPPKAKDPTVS

On to TTTATA, for which the binding signal in assay [1] was 1.28 fold enrichment (6-mer frequency, TF over GST control); in [2] it was 1.24 fold enrichment (6-mer frequency, TF over GST control); in [3], 1.54 fold enrichment (6-mer frequency, TF over GST control); in assay [4] it was 1.37 fold enrichment (6-mer frequency, TF over GST control); in assay [5], 1.36 fold enrichment (6-mer frequency, TF over GST control); in assay [6], 1.37 fold enrichment (6-mer frequency, TF over GST control). In addition, the binding signal in assay [7] was 1.26 fold enrichment (6-mer frequency, TF over GST control); in assay [8], 1.36 fold enrichment (6-mer frequency, TF over GST control); in [9], 2.05 fold enrichment (6-mer frequency, TF over GST control); in [10], 1.31 fold enrichment (6-mer frequency, TF over GST control).

Turning to ATTTCT, the binding signal in assay [1] is 1.43 fold enrichment (6-mer frequency, TF over GST control); in assay [2], 1.39 fold enrichment (6-mer frequency, TF over GST control); in [3], 2.3 fold enrichment (6-mer frequency, TF over GST control); in assay [4], 1.49 fold enrichment (6-mer frequency, TF over GST control); in [5], 1.4 fold enrichment (6-mer frequency, TF over GST control); in [6], 1.66 fold enrichment (6-mer frequency, TF over GST control). Besides, the binding signal in [7] was 1.4 fold enrichment (6-mer frequency, TF over GST control); in [8], 1.76 fold enrichment (6-mer frequency, TF over GST control); in assay [9] it was 1.68 fold enrichment (6-mer frequency, TF over GST control); in [10], 1.51 fold enrichment (6-mer frequency, TF over GST control).

Consider TGCTTT, for which the binding signal is 1.05 fold enrichment (6-mer frequency, TF over GST control) in [1]; 1.05 fold enrichment (6-mer frequency, TF over GST control) in assay [2]; 1.05 fold enrichment (6-mer frequency, TF over GST control) in assay [3]; 1.16 fold enrichment (6-mer frequency, TF over GST control) in [4]; 1.14 fold enrichment (6-mer frequency, TF over GST control) in assay [5]; 1.23 fold enrichment (6-mer frequency, TF over GST control) in assay [6]. Also, the binding signal in [7] was 1.12 fold enrichment (6-mer frequency, TF over GST control); in assay [8], 1.05 fold enrichment (6-mer frequency, TF over GST control); in [9], 1.09 fold enrichment (6-mer frequency, TF over GST control); in assay [10], 1.06 fold enrichment (6-mer frequency, TF over GST control).

In the case of ATTCCG, the binding signal in [1] was 1.79 fold enrichment (6-mer frequency, TF over GST control); in [2], 1.97 fold enrichment (6-mer frequency, TF over GST control); in assay [3], 1.52 fold enrichment (6-mer frequency, TF over GST control); in assay [4] it was 1.82 fold enrichment (6-mer frequency, TF over GST control); in assay [5], 1.61 fold enrichment (6-mer frequency, TF over GST control); in assay [6] it was 1.54 fold enrichment (6-mer frequency, TF over GST control). In addition, the binding signal in [7] is 1.79 fold enrichment (6-mer frequency, TF over GST control); in assay [8], 1.78 fold enrichment (6-mer frequency, TF over GST control); in [9], 1.27 fold enrichment (6-mer frequency, TF over GST control); in assay [10] it was 1.81 fold enrichment (6-mer frequency, TF over GST control).

On to ATAACA, for which the binding signal in assay [1] is 1.28 fold enrichment (6-mer frequency, TF over GST control); in assay [2], 1.25 fold enrichment (6-mer frequency, TF over GST control); in assay [3] it was 1.2 fold enrichment (6-mer frequency, TF over GST control); in assay [4], 1.31 fold enrichment (6-mer frequency, TF over GST control); in assay [5], 1.28 fold enrichment (6-mer frequency, TF over GST control); in assay [6], 1.2 fold enrichment (6-mer frequency, TF over GST control). The binding signal in assay [7] was 1.28 fold enrichment (6-mer frequency, TF over GST control); in assay [8] it was 1.21 fold enrichment (6-mer frequency, TF over GST control); in [9], 1.39 fold enrichment (6-mer frequency, TF over GST control); in [10], 1.24 fold enrichment (6-mer frequency, TF over GST control).

In the case of ATAACC, the binding signal in assay [1] was 1.22 fold enrichment (6-mer frequency, TF over GST control); in assay [2], 1.21 fold enrichment (6-mer frequency, TF over GST control); in [3], 1.09 fold enrichment (6-mer frequency, TF over GST control); in assay [4], 1.05 fold enrichment (6-mer frequency, TF over GST control); in assay [5] it was 1.23 fold enrichment (6-mer frequency, TF over GST control); in [6], 1.18 fold enrichment (6-mer frequency, TF over GST control). The binding signal in assay [7] is 1.05 fold enrichment (6-mer frequency, TF over GST control); in assay [8], 1.21 fold enrichment (6-mer frequency, TF over GST control); in assay [9], 1.27 fold enrichment (6-mer frequency, TF over GST control); in assay [10] it was 1.1 fold enrichment (6-mer frequency, TF over GST control).

For the sequence TCCGGC, the binding signal is 3.33 fold enrichment (6-mer frequency, TF over GST control) in assay [1]; 2.4 fold enrichment (6-mer frequency, TF over GST control) in assay [2]; 1.17 fold enrichment (6-mer frequency, TF over GST control) in assay [3]; 2.2 fold enrichment (6-mer frequency, TF over GST control) in assay [4]; 1.95 fold enrichment (6-mer frequency, TF over GST control) in [5]; 2.03 fold enrichment (6-mer frequency, TF over GST control) in assay [6]. Moreover, the binding signal in assay [7] is 2.4 fold enrichment (6-mer frequency, TF over GST control); in assay [8], 1.97 fold enrichment (6-mer frequency, TF over GST control); in [9], 1.1 fold enrichment (6-mer frequency, TF over GST control); in [10], 2.31 fold enrichment (6-mer frequency, TF over GST control).
